High-throughput results from PubChem.
This is one part of a sample in which hits are shown more often than they occur.
Pf Dd2 growth = blocks in vitro growth of P. falciparum Dd2 | P. falciparum Dd2 growth, SYBR Green, 72 h | Potency, µM (highest dose often 28.9 µM), usual class: inhibitors | 4.3% of 120,000 active | AID 1347417; active = well fitted inhibition curve with a large enough effect; note: nearly all actives have a fitted effect of over 65% in size
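Readout: SYBR Green fluorescence, 485 nm excitation, 535 nm emission, after ~16 h lysis at 37C. Before that, Dd2-infected red cells (2.5% hematocrit) grew 72 h with compound, 29 uM top final concentration.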
Hits are given with their value; – = inactive; [ ] = dose if it differs, or a comment.

SMILES	Pf Dd2 growth
C[C@@H]1C(=O)O[C@H]2[C@H]1CC[C@@]1(C)Cc3sc(NC(=O)COc4ccccc4)nc3[C@@H](C)[C@H]21	7.1µM
CCOc1ccc(-c2nnc(SCC(=O)NCCc3ccccc3)nc2-c2ccc(OCC)c(OC)c2)cc1OC	–
CSc1nccc(N2CCC3(CCCN(C(C)C)C3=O)C2)n1 (stereo not given)	–
COc1cccc(C(=O)N2CCC(c3n[nH]c(=O)n3-c3ccc(C)cc3)CC2)c1	–
O=C1CCN(C(=O)C2(c3ccccc3)CC2)CCCCCCN1	–
O=C(NCCc1ccc(F)cc1)c1cc(CN2CCOCC2)on1	–
COc1ccc(-n2ncc3c2ncn2nc(COc4ccc(Cl)cc4)nc32)cc1	–
COc1ccc(C)cc1NC(=O)C[C@H]1NC(=O)c2ccccc2NC1=O	–
CN1CC(=O)N(C2CCCCC2)Cc2c(NC3CC3)ncnc21	–
CC(=O)NC[C@H]1CCN(S(=O)(=O)c2ccc(C#N)cc2)C[C@H]1N(C)C	–
Cc1ccc(C(=O)N2CCN(C(=O)c3nnn4c3COC(c3ccccc3)C4)CC2)s1 (stereo not given)	–
Cn1c(SCC(=O)Nc2ccc(F)cc2)nc2c([nH]c3ccccc32)c1=O	–
CCc1c(C)sc2c1CCN(Cc1ccc(F)cc1)C2c1ccccc1 (stereo not given)	3.2µM
CCN(C1CCOCC1)C1CN(C(=O)c2ccco2)C1	–
CCc1ccc2nc(N3CCC(C(=O)O)CC3)sc2c1	–
Cc1ccc(NC(=O)c2cc3c(-c4ccccc4)nn(-c4ccccc4)c3s2)cc1	2.82µM
CC(C)c1noc(C2CCCN(Cc3ccccc3)CCC(=O)NCC2)n1 (stereo not given)	4.5µM
COCCC1(NC(=O)c2ccccc2)CCN(Cc2cn[nH]c2-c2cccs2)CC1	8.91µM
CCC1CCCCN1S(=O)(=O)c1ccc(C(=O)Nc2sc3c(c2C(=O)NC)CCC3)cc1 (stereo not given)	13µM
Cc1ccc(C)c(N2CCN(C(=O)CCNS(=O)(=O)c3ccc4c(c3)CCN4C(=O)C3CC3)CC2)c1	–
COc1ccccc1CCN1CCC(CN(C)C(=O)CCc2ccccc2Cl)CC1	8.9µM
CCCCOc1cccc(NC(=O)CSc2nnc(C)s2)c1	–
Cc1cnc(CC2CCN(S(=O)(=O)c3ccc4c(c3)CCC4)C2)n1CC1CC1 (stereo not given)	–
c1cnc2c(c1)nc1n2[C@@H](CNC2CCCCC2)COC1	14µM
Cc1cccc(N(C)c2ccc3cc(S(=O)(=O)N4CCCC4)ccc3n2)c1	–
SMILES	Pf Dd2 growth
O=C1NCCCCCCN(Cc2ccncc2)[C@@H]2CN(C3CCC3)CC[C@H]12	–
NC[C@H]1O[C@@H](CO)[C@@H](O)[C@H]1N1CCN(c2ccccn2)CC1	–
Cc1oc2c(c1C(=O)NCc1ccncc1)CN(Cc1cccc(F)c1)CC2	10µM
COc1ccc(-c2ccccc2NC(=O)C2CCCN2C(=O)C2(C)CC2)cc1 (stereo not given)	–
CCn1cc2c3c(cccc31)CN(C(=O)COc1ccc(F)cc1)CC2	–
COc1ccc(NC(=O)CSc2nc3ccccc3n2CC(=O)N(C)c2ccc(F)cc2)cc1	–
Cc1ccc(C(=O)N2CCC3(C2)NC(=O)c2ccccc2CO3)cc1 (stereo not given)	–
C[C@@H]1C(=O)O[C@H]2[C@H]1CC[C@@]1(C)Cc3sc(NCc4ccccc4)nc3[C@@H](C)[C@H]21	–
Cc1cc(C)cc(NC(=O)N2CC(C(=O)N(C)C)C3(CCOCC3)C2)c1 (stereo not given)	–
Cc1ccc(-n2c(=O)c3ccc(C(=O)NCc4ccccc4Cl)cc3n(CC(=O)Nc3ccc(C)cc3C)c2=O)cc1	–
O=C(Nc1cccc(Cl)c1Cl)c1ccc2c(c1)N(Cc1cccc(Cl)c1)C(=O)c1ccccc1S2(=O)=O	5.6µM
Cc1cc(C)n(Cc2cccc(C(=O)N3CCCC(c4ncc[nH]4)C3)c2)n1 (stereo not given)	–
CC(=O)N1CCC(C(=O)N2CCC(N3CC(OCC4CC4)C34CCOCC4)CC2)CC1 (stereo not given)	–
CN1C(=O)CS(=O)(=O)C12CCN(C(=O)c1ccc(Cl)cc1)CC2	–
CN1CCCCCCN(C(=O)NCCc2ccccc2)[C@H]2CCC[C@H]2C1=O	–
CC1CCN(C(=O)CSc2nc(-c3ccc(C(C)C)cc3)no2)CC1	0.891µM
COCC1CN(C(C)=O)CC12CCN(Cc1c[nH]c3ccccc13)CC2 (stereo not given)	–
Cc1nc(N2CCC(C(=O)NCC3CC3)CC2)nc2cc(S(C)(=O)=O)ccc12	–
CC1=NS(=O)(=O)N(Cc2ccccc2)C=C1C(=O)OCc1noc(-c2cccc(Cl)c2)n1	–
COc1cccc(NC(=O)Cn2c(=O)n(-c3ccc(Cl)cc3)c(=O)c3sc4ccccc4c32)c1	11µM
Fc1ccccc1N1CCN(Cc2nnc(-c3ccc4c(c3)OCO4)o2)CC1	–[0.594 µM]
COc1ccc(CC(=O)NCC(c2ccc(Cl)cc2)N2CCOCC2)cc1 (stereo not given)	–[0.594 µM]
Cc1ccc(NC(=O)C2CCN(S(=O)(=O)c3c(C)noc3C)CC2)cc1	–
O=C(C1CCOCC1)N1CCCC(CCc2ccccc2C(F)(F)F)C1 (stereo not given)	–
O=C(c1ccccc1)N1C[C@H]2OC(=O)N(CCCN3CCOCC3)[C@H]2C1	–
SMILES	Pf Dd2 growth
CC(C)c1noc(C2CCCN(Cc3cccnc3)CCC(=O)NCC2)n1 (stereo not given)	–
Cc1cn2nc(C(=O)Nc3ccc(Cl)cc3C)cc2c(N(C)Cc2ccccc2)n1	10µM
CC(C)Cc1nc(NC(=O)Cn2nc3c(cc2=O)CCCCC3)n[nH]1	–
CC(C)c1ccc(NC(=O)c2ccc3c(c2)CCCN3S(C)(=O)=O)cc1	–
O=C(CCc1ccccc1)N1CCN(c2cc(-c3ccccc3)[nH]n2)CC1	–
COc1ccc(Cn2cc(C(=O)c3ccc(OC)cc3)c(=O)c3cc4c(cc32)OCCO4)cc1	8.9µM
C[C@]1(CO)C2CC[C@@H](O)[C@@H](CC(=O)N3CCC[C@H]3CO)[C@]2(C)CC[C@H]1OC(=O)Nc1cccc(F)c1 (stereo not given in full)	–
COc1cc(-c2nc3c([nH]2)CCCNC3=O)ccc1O	–
Cc1cccn2c(=O)c3cc(C(=O)N(Cc4ccccc4)C(C)C)sc3nc12	–
Cc1ccccc1NC(=O)c1c(C)oc2ccc(O)c(CN3CCCCCC3)c12	2.5µM
O=C(c1ccccc1)N1CCN(c2cc(-c3ccc(F)cc3)[nH]n2)CC1	–
Cc1noc(C)c1S(=O)(=O)N1CCC(C(=O)Nc2ccc(Br)cc2)CC1	–
CCC(=O)N1CCc2cc(Br)cc(S(=O)(=O)CCC(=O)NCCc3ccccc3)c21	–
O=C(C1CCCC1)N1CC2(CCN(CC3CCCCC3)C2)Cc2ccccc21 (stereo not given)	11µM
COc1ccc(Nc2cc(C(=O)NC3CCCC3)c3ccccc3n2)cc1	–
